Test results taken from PubChem BioAssay AID651599 (National Center for Advancing Translational Sciences (NCATS), 2012).
Results filed as inconclusive are left out. A call without a number means that no potency is given here. Active and inactive are the calls of the source. Calls follow the shape of the dose curve; as a rule, active = well fitted inhibition curve with a large enough effect; inconclusive = small, poorly fitted or top-dose-only effect; inactive = no such curve, though single readings can be large or run the other way.

Target: Tumor susceptibility gene 101 protein (Homo sapiens) (UniProt Q99816)
Test: qHTS Assay for Iinhibitors of HIV-1 Budding by Blocking the Interaction of PTAP/TSG101: Hit Validation in TR assay
Conditions: Tsg101 binding domain + Texas Red-labeled PTAP peptide, fluorescence polarization, 20 min; series mostly up to 57.5 µM
How it was run: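 Texas Red-PTAP peptide (50 nM) binding to Tsg101 binding domain (10 uM), both final, in pH 7.5 HEPES buffer, read as polarization after 20 min at room temperature; compounds pinned before peptide addition.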
Potency is read from the fitted curve at half-maximal effect.

Tumor susceptibility gene 101 protein (Homo sapiens), sequence (Q99816 whole entry, looked up): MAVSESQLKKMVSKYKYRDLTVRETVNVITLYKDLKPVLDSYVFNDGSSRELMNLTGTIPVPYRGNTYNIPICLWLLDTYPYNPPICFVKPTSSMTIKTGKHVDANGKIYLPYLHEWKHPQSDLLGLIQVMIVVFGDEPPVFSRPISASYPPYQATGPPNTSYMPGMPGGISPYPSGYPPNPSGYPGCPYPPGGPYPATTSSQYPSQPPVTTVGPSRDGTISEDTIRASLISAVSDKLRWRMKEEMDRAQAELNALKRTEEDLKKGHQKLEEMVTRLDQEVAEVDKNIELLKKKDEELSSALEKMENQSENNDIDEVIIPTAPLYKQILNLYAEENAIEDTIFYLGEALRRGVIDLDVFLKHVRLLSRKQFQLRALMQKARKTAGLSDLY

Compound | Potency
Nc1c(C(=O)Nc2ccc(F)cc2)sc2nc(-c3cccs3)cc(C(F)(F)F)c12 | inactive
CN1/C(=C\C=C2/C(=O)Oc3ccccc3C2=O)C(C)(C)c2ccccc21 | inactive
O=[n+]1c2c(n([O-])c3cc(F)c(N4CCCC4)cc31)CCC2 | inactive
CCN(CC)c1ccc2cc(C(=O)NNC(=O)c3ccc(S(=O)(=O)N4CCCCC4)cc3)c(=O)oc2c1 | inactive
N#Cc1c(C#N)c(O)c2ccccc2c1O | inactive
CCSc1nnc(-c2sc3nnc(-c4ccccc4)c(-c4ccccc4)c3c2N)o1 | inactive
COc1ccc(C(=O)c2sc3nc(C)cc(-c4cccs4)c3c2N)cc1 | inactive
CCCCOc1ccc(C2OC34CCCCC3C(C#N)(C#N)C2(C#N)C(=N)O4)cc1 (centres undefined) | inactive
O=C(C1=NN(c2ccccc2)C2C(=O)N(c3ccccc3Cl)C(=O)C12)c1ccccc1 (centres undefined) | inactive
O=c1c(/C=C(\O)c2ccc(F)cc2)nc2ccccc2n1-c1ccccc1 | inactive
CCN(CC)c1ccc2cc(-c3nnc(-c4ccncc4)o3)c(=O)oc2c1 | inactive
CN1c2ccc(C=O)c3c(C=O)ccc(c23)N(C)C1(C)C | inactive
Cc1ccc(N=Cc2c(O)n(-c3nccs3)c(=O)c3ccccc23)c(C)c1 | inactive
O=C1c2cccc3c(O)ccc(c23)C(=O)N1Cc1ccccc1 | inactive
COc1ccc(CNS(=O)(=O)c2cc3c(cc2Cl)N(C(C)=O)CCO3)cc1 | inactive
CC[C@H](C)/C=C(C)/C=C/C1=CC2=CC(=O)[C@]3(C)OC(=O)[C@@H](C(C)=O)[C@@H]3C2=CO1 | inactive
CCOC(=O)/C(C#N)=C\c1ccc(N2CCN(C/C=C/c3ccccc3)CC2)cc1 | inactive
COc1ccc(/C(O)=C/c2nc3ccccc3n(-c3ccccc3)c2=O)cc1 | inactive
Cn1nc(-c2ccccc2)c2nc3ccccc3nc21 | inactive
O=C1CCCC2=C1Sc1ccc(Cl)cc1N2 | inactive

Compound | Potency
Cc1c2ccccc2nc2c(F)c(N(C)C)c(F)c(F)c12 | inactive
Cc1cc(Nc2cccc(Cl)c2C)n2ncnc2n1 | inactive
Cn1cc(/C=C2\SC(=S)N(NC(=O)c3cccc(Cl)c3)C2=O)c2ccccc21 | inactive
N=c1oc2ccc3ccccc3c2cc1-c1nc(-c2ccccc2)cs1 | inactive
CC(C)(C)OC(=O)NC(Cc1ccccc1)C(=O)N1CCC(C(=O)NCC(=O)Nc2ccc(F)cc2)CC1 (centres undefined) | inactive
CCCn1c(O)c(N=Nc2ccc3ccccc3n2)c2ccccc21 | inactive
C=CCOc1ccc(C2C(C(=O)c3cccs3)=C(O)C(=O)N2c2nnc(C)s2)cc1 (centres undefined) | inactive
O=C(CN1C(=O)c2ccccc2S1(=O)=O)Nc1ncc(Cl)cc1Cl | inactive
COc1ccc(-c2cc(C(F)(F)F)c3c(N)c(C(=O)NCCSC)sc3n2)cc1 | inactive
CC1C2C(c3ccccc3)N(C)C(=O)N(C)C2N(C)C(=O)N1C (centres undefined) | inactive
Cc1ccc[n+](-c2nc([O-])sc2C=O)c1 | inactive
Oc1c(C=Nc2ccccc2)sc2ccccc12 | 36.6 µM (active)
Cc1c2ccccc2nc2c(F)c(NC(C)C)c(F)c(F)c12 | inactive
O=c1oc2cc(O)ccc2cc1-c1nc2c(s1)CCc1ccccc1-2 | inactive
Cc1ccc(N2C(=O)c3cccc4c(N5CCN(C)CC5)ccc(c34)C2=O)c2cccnc12 | inactive
Cc1cc[n+](-c2[nH]c(=O)sc2/C=N/N=C(\[O-])c2ccccc2)cc1C | inactive
C=C1CCN(c2ccc(C(=O)O)cc2[N+](=O)[O-])CC1 | inactive
CCN(CC)C1=CC2=CC(=C(C#N)C#N)CCC2CC1 (centres undefined) | inactive
CCN(CC)c1ccc2cc(S(=O)(=O)c3ccc(C)cc3)c(=O)oc2c1 | inactive
